# HP1b chromo inh = HP1-beta chromodomain-methylated histone interaction inhibition; AlphaScreen HP1-beta / biotin-H3K9me3 peptide binding; Potency, µM (series often up to 114 µM), hits mostly inhibitors; 390,000 compounds, 0.56% hits; AID 540317; note: nearly all actives have a fitted effect of over 70% in size
#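 AlphaScreen: HP1-beta (50 nM) preformed 30 min with biotin-H3(1-18)K9me3 peptide (50 nM) in PBS pH 7.4, 0.01% Tween-20. Compound added for 30 min at RT, then streptavidin donor/nickel chelate acceptor beads (10 ug/mL) for 30 min.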
# CtBP-E1A inh = blocks the CtBP interaction with E1A | AlphaScreen GST-E1A/His-CtBP binding, 1536-well; stronger effect = lower value | activity change, % (concentration not given with the values) | AID 651724 | 340,000 compounds, 0.49% hits; in the data active = activity change below about -65%; inconclusive = mostly about -30% to -63%
#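 AlphaScreen with 125 nM GST-E1A and 125 nM His-CtBP (5X stocks) in Tris pH 8.0, 300 mM NaCl, BSA, Tween 20, TCEP. Compounds preincubated 2 h at 37 deg C, then glutathione donor/nickel acceptor beads added for 1 h at 37 deg C in dark.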
# JMJD2A Tudor = inhibitors of human JMJD2A Tudor domain; O75164; AlphaScreen JMJD2A-Tudor / H3K4me3 peptide binding; Potency, µM (doses to about 114 µM), usual class: inhibitors; 390,000 compounds, 4.4% hits; AID 504339; note: nearly all actives have a fitted effect of over 50% in size
# Six1-Eya2 inh = Six1/Eya2 interaction inhibition; Q15475+O00167; AlphaScreen GST-Six1/His-Eya2 binding, biochemical; stronger effect = lower value; activity change, % (concentration not given with the values); 360,000 compounds, 0.56% hits; in the data active = activity change below about -65%; inconclusive = mostly about -30% to -63%
#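 GST-Six1 + His-Eya2 (5X stock: 250/500 nM); Tris pH 8.0, 300 mM NaCl, 0.05% BSA, 0.02% Tween 20; GSH donor/Ni acceptor beads; 1 h 37 °C dark; AlphaScreen readout.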
# BAZ2B block = BAZ2B (human) inhibition | Q9UIF8 | AlphaScreen BAZ2B-H3K14Ac peptide displacement | Potency, µM (doses to about 114 µM), usual class: inhibitors | 360,000 compounds, 4.4% hits | AID 504333; note: nearly all actives have a fitted effect of over 60% in size
#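 AlphaScreen displacement: compounds (up to 110uM) incubated 30 min at room temperature with a preformed 50 nM BAZ2B/50 nM biotinylated H3K14Ac peptide complex in PBS pH 7.4 with Tween-20. Donor and acceptor beads at 10 ug/mL final added, 20 min light-protected before reading.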
# G9a inh = inhibitors of human histone lysine methyltransferase G9a; G9a H3K9 monomethylation, AlphaScreen, 2 h; Potency, µM (doses to about 102 µM), hits mostly inhibitors; AID 504332; 350,000 compounds, 8.8% hits; Q96KQ7; note: nearly all actives have a fitted effect of over 75% in size
#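 Enzyme 20 nM + cpd, 15 min RT; add b-H3K9 pep 500 nM / SAM 20 uM; 2 h RT; anti-H3K9me1 Ab 0.5 ug/mL + SA donor / anti-rabbit acceptor beads 20 ug/mL each, 10 min; AlphaScreen read.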
# Hits are given with their value; - = inactive; ? = inconclusive; . = no result shown; [ ] = dose if it differs, or a comment. The list is not random: actives were taken first. Their share in the collection is about 10%. Unless noted, calls come from the whole dose curve; as a rule, active = well fitted inhibition curve with a large enough effect; inconclusive = small, poorly fitted or top-dose-only effect; inactive = no such curve, though single readings can be large or run the other way.
SMILES,HP1b chromo inh,CtBP-E1A inh,JMJD2A Tudor,Six1-Eya2 inh,BAZ2B block,G9a inh
Cc1ccccc1C(=O)Nc1sc2c(c1C(=O)O)CCC(C(C)(C)C)C2 (centres undefined),-,.,-,.,?,10µM
CN1CCCC2(CCN(C(=O)c3csnn3)CC2)C1,.,.,.,.,.,-[12.7 µM]
CN(C)CCc1nc2ccccc2c(=O)n1-c1ccccc1,.,.,.,.,-,-[12.7 µM]
Cc1cccc(-n2c(O)c(C=NCCN3CCNCC3)c(=O)[nH]c2=S)c1,-,-,-,-,-,-
CCn1c(C)cc(/C=C2\C(=O)NC(=O)N(c3ccccc3C)C2=O)c1C,-,-,-,-,-,?
O=C(O)c1ccccc1NS(=O)(=O)c1cccc(N=Nc2c(O)[nH]c(=S)[nH]c2=O)c1,-,?,-,?,-,50.1µM
O=C(NC(O)C(Cl)(Cl)Cl)NC(O)C(Cl)(Cl)Cl (centres undefined),.,.,.,.,.,-[12.7 µM]
O=C1OC(c2ccc(Br)cc2)=N/C1=C\N1CC2CC(C1)c1cccc(=O)n1C2 (centres undefined),-,.,?,-,?,-
C[C@]12CC[C@@H](O)CC1CCC1C2CC[C@]2(C)C(=O)CC[C@@H]12 (some centres undefined),.,.,.,.,.,-[12.7 µM]
Ic1c(C2=CCCCC2)[se]c2ccccc12,.,.,.,.,.,-
CCC1(O)C(=O)OCc2c1cc1n(c2=O)Cc2cc3cc(O)ccc3nc2-1 (centres undefined),-,-,?,-,.,.
O=C(CCN1CC=C(c2ccccc2)CC1)NCc1ccccc1,.,-,.,-,.,.
COc1cc2c(cc1OC)[C@@H]1C(=O)c3ccc4c(c3O[C@@H]1CO2)C[C@H](C(C)C)O4,-,-,?,-,?,.
CCc1ccc(-n2nc(C)c3c2NC(=O)CSC3c2ccc(OC)cc2OC)cc1 (centres undefined),-,.,-,.,-,-
C[C@H](CCC(=O)O)C[C@H](C)C[C@H](C)C(=O)/C=C(\O)[C@H](C)C[C@H](C)C/C=C/[C@@H](C)[C@@H](O)[C@@H](C)[C@@H](O)C[C@@H]1CC[C@@](C)(C2CC[C@@](C)([C@@H](C)O)O2)O1 (some centres undefined),.,.,.,.,.,-
COc1cc(OC)c(/C=C2/C(=O)Nc3ccccc32)c(OC)c1,.,.,.,.,.,-
OCCN(CC#CC(O)(c1ccccc1)C1CCCC1)CCO (centres undefined),-,-,?,-,-,50µM
Cc1ccc(N2C(=O)NC(=O)C3(Cc4ccccc4N4CCCC43)C2=O)cc1 (centres undefined),-,-,-,-,-,8.91µM
N#Cc1ccc(NC(=O)CN2C(=O)NC3(CCCC3)C2=O)cc1Cl,-,-,-,-,-,-
O=C(O)C(O)(c1ccccc1)C1CCCCC1 (centres undefined),-,-,-,-,-,-
COc1ccc2c(c1)CCC1C2CC[C@@]2(C)C1CC[C@@H]2NCCCCCCN1C(=O)C=CC1=O (some centres undefined),.,.,.,.,.,2.51µM
COc1ccc(NC(=O)CCc2nc(C3=CCN(Cc4cccc(Cl)c4)CC3)no2)cc1OC,-,.,56.2µM,.,50.1µM,28.2µM
CC12CC[C@H]3[C@@H](CCC4(O)C[C@H](O)CCC34/C=N/NC(=O)c3ccc(O)cc3)C1(O)CCC2C1=CC(=O)OC1 (some centres undefined),-,-,-,-,-,.
Cc1ccc(C2N(c3cc(C)on3)C(=O)C3CCCN32)cc1 (centres undefined),-,-,-,-,-,35µM
Cn1cccc1/C=C1\C(=O)NC(=O)N(CCC2=CCCCC2)C1=O,-,-,-,-,-,-
SMILES,HP1b chromo inh,CtBP-E1A inh,JMJD2A Tudor,Six1-Eya2 inh,BAZ2B block,G9a inh
CC(=O)O[C@H]1CC[C@@]2(C)C(=CC[C@H]3[C@@H]4CC[C@H](C(C)=O)[C@@]4(C)CC[C@@H]32)C1,-,-,-,-,.,.
C[C@]12CC[C@@H]3[C@@H](CCC4=CC(=O)CC[C@@H]43)[C@@H]1CC[C@@H]2OC(=O)CCc1ccccc1,.,.,.,.,.,-
Cn1nc(-c2ccccc2)nc2c(=O)n(C)c(=O)nc1-2,-,.,-,.,.,.
CC[C@@]1(O)C(=O)OCc2c1cc1n(c2=O)Cc2cc3c(O)cccc3nc2-1,.,.,.,.,.,2.5µM
Cc1ccc(N2CCN(CCc3ccccc3)CC2)cc1,-,-,?,-,50µM,?
Cn1c(=O)c2c(nc(N/N=C/c3c(O)n(C4CCCCC4)c(=S)[nH]c3=O)n2C)n(C)c1=O,?,?,79µM,-81,50µM,22µM
